About 83,000 compounds went through this panel and 20% of them were active in at least one assay; those are over-represented in the sample as a whole.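 Activity criterion: percent growth below 10, measured after cells in 96-well plates were exposed to a single compound concentration for 48 hours.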 The source made the active and inactive calls.
Test system: MDA-MB-468 breast
Experiment: NCI-60 one-dose screen, 48 h (100 = growth as untreated, 0 = no growth, -100 = all killed)
Conditions: 10 µM unless noted

Compound	growth
CCOC(=O)C1(CC(C)C)CCOC1=O (stereo unspecified)	99.7% (inactive)
O=C(/C=C/C12c3ccccc3C(c3ccccc31)C1C(=O)N(c3ccccc3)C(=O)C12)c1ccccc1 (stereo unspecified)	1.31% (active)
CCC(C)(O)Cc1ccc(Cl)cc1 (stereo unspecified)	101% (inactive)
CC(C)(C)OC(=O)N1CCc2c(sc3ncnc(N/N=C/c4ccc(Br)cc4)c23)C1	24.9% (inactive)
CCCCOCCOCCOCc1cc2c(cc1Br)OCO2	102% (inactive)
Cc1ccc(-c2cnc3sc(C(=O)NCCc4ccccc4)c(C)n23)cc1	93.1% (inactive)
CCOC(=O)c1cc2c(n1Cc1ccccc1)-c1oncc1CC2	40.1% (inactive)
COc1cc(-c2nc(SCCC(C)C)nc(NNC(=O)c3ccncc3)c2C#N)cc(OC)c1OC	77.7% (inactive)
CCOC(=S)Sc1ccc([N+](=O)[O-])cc1[N+](=O)[O-]	52.7% (inactive)
CC(=O)N1N=C(c2ccc(C)cc2)CC1c1ccc(Oc2ccc(Br)cc2)cc1 (stereo unspecified)	75% (inactive)
N#C/C(=C\c1ccc(Cl)cc1Cl)C(N)=O	96.3% (inactive)
COc1cc(OC)c2cc(C(=O)O)c(=O)oc2c1	99.9% (inactive)
CC1CN(/N=C/c2ccc([N+](=O)[O-])o2)C(=N)O1 (stereo unspecified)	89.6% (inactive)
O=C(O)[C@@H]1[C@H]2C[C@H]3c4[nH]c5ccccc5c4CCN3C[C@@H]2CC[C@@H]1O	104% (inactive)
NC(N)=Nc1ccc(Nc2cccc(Nc3ccc(Cl)c(C(F)(F)F)c3)c2)cn1	-7.19% (active)
Nn1c(=O)n(-c2cccc(C(F)(F)F)c2)c(=O)c2cc(-c3ccc(F)cc3F)ccc21	-5.36% (active)
